The source of these data is ChEMBL document CHEMBL3988442, “University of Dundee, Small-Polar-MMV Screening Library” (2021).

Test [1] concerns the target T1, Aspartate--tRNA(Asp/Asn) ligase (Mycobacterium tuberculosis (strain ATCC 25618 / H37Rv)) (UniProt P9WFW3). Also: in the data most compounds retested in dose-response had high values.
T1 sequence (whole entry): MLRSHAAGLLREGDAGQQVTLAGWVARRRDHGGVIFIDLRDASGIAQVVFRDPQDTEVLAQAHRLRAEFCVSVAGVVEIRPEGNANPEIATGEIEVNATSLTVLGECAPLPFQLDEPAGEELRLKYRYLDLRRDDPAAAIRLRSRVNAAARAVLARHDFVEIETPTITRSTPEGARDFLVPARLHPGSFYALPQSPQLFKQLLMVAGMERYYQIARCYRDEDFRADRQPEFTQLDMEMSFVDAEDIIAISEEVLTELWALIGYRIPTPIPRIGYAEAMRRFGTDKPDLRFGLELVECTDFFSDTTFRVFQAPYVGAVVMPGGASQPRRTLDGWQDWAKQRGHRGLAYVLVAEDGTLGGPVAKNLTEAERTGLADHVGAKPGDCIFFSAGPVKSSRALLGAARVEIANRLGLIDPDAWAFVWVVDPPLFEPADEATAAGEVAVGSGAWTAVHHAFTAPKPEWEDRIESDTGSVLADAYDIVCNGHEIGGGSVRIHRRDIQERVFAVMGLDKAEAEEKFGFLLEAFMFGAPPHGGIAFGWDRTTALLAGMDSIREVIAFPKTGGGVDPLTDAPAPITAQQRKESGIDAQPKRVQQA
The test can be described thus: Assay for Asp RNA synthetase-1 from Mycobacterium tuberculosis. The test is classed as functional. Also noted: scale not given: direction of the effect not stated beside the values. The conditions noted are these: 30 µM.

The target in test [2] is Shiga toxin 2 (Escherichia coli O157:H7) (UniProt P09385+P09386). The test can be described thus: E. coli 0.157:H7 Shiga Toxin SOP - stx2 screening assay. The test is classed as functional. Also noted: scale not given: direction of the effect not stated beside the values. The conditions noted are these: 30 µM.

For `O=C(c1cscn1)N1C[C@@H]2C[C@@H](c3nnc(C4CC4)o3)O[C@@H]2C1`, the Percent Effect in test [1] was 1.21%; in test [2], -37.8%.

On to `CCn1cc(CN2CCCN(C(=O)c3ccn(C)c(=O)c3)CC2)cn1`, for which the Percent Effect in test [1] was 1.33%; in test [2] it was -0.744%.

`CC(C#N)CSc1ccccc1NCC(=O)Nc1ccc(F)cc1` (stereo not drawn): the Percent Effect in test [1] was 2.19%; in test [2] it was -7.42%.

Regarding `O=C(O)c1coc(COc2cccc(F)c2)n1`, the Percent Effect is -2.21% in test [1] and -2.73% in test [2].

`C[C@H]1C[C@@H]2CCN(C(=O)c3ccncn3)C[C@H]2O1`: the values for the Percent Effect in test [1] and in test [2] were 4.15% and -27.6%, respectively.

For `Cc1ccccc1-c1cncc(C2CCN(C(C)C)CC2)n1`, the Percent Effect was -1.25% in test [1] and -10.3% in test [2].

Turning to `CSCC(C)(O)CNC(=O)c1ccc(Br)cc1F` (stereo not drawn), the values for the Percent Effect in test [1] and in test [2] were 3.26% and 13.2%, respectively.

As to `Cc1ccc(CN2CCc3c(C(=O)N(C)C)nn(C)c3C2)s1`, the Percent Effect in test [1] amounted to 1.82%; in test [2] it was 3.56%.

In the case of `N#Cc1ccccc1OCCN1CCCC1Cn1cccn1` (stereo not drawn), the results for the Percent Effect in test [1] and in test [2] were -0.558% and 2.91%, respectively.

For `Cc1noc(C)c1CC(=O)OCC(=O)N1CCc2sccc2C1`, the Percent Effect is 6.42% in test [1] and -7.79% in test [2].

Consider `CC(C)N(Cc1nc2c(cnn2C)c(=O)[nH]1)c1ccccc1`, for which the Percent Effect in test [1] is -2.77%; in test [2], 3.48%.

As for `O=C(C1CCOC1)N1CCc2ncc(CNc3ccccn3)n2CC1` (stereo not drawn), the Percent Effect is -0.229% in test [1] and -21.5% in test [2].

Regarding `FC(F)(F)C1CCc2nnc(CNCc3ccsc3)n2C1` (stereo not drawn), the Percent Effect was -0.0705% in test [1] and 3.92% in test [2].

Take `Cc1ccc2c(n1)N(C)CCN(C(=O)NC1CC1)C2`: the Percent Effect is 7.86% in test [1] and -7.89% in test [2].

In the case of `Cc1ccc(CNC(=O)CN2CCN(CC(O)c3ccco3)CC2)cc1` (stereo not drawn), the Percent Effect in test [1] is -6.22%; in test [2], -10.6%.

On to `COc1cccc(CNc2cnn(C)c(=O)c2Cl)c1`, for which the Percent Effect in test [1] was -6.1%; in test [2] it was 11.4%.

Regarding `Cc1ccc(Cl)cc1N1CCC(CNC(=O)CC(F)(F)F)C1` (stereo not drawn), the results for the Percent Effect in test [1] and in test [2] were -1.19% and -45.5%, respectively.

`COc1cccc(-n2c(C)cc(C(=O)NS(C)(=O)=O)c2C)c1`: the figures for the Percent Effect in test [1] and in test [2] were -1.31% and 4.7%, respectively.

Turning to `CC(C)n1ccnc1C1CCN(C(=O)c2ccccc2)CC1`, the Percent Effect in test [1] is -4.71%; in test [2], 12.4%.

As for `Cc1cc(NC(=O)CCN2CCCC2Cn2cncn2)no1` (stereo not drawn), the Percent Effect was -2.02% in test [1] and -32.1% in test [2].

`O=C(CN1CCCC1Cn1cncn1)NCCOc1cccc(F)c1` (stereo not drawn): the values for the Percent Effect in test [1] and in test [2] were -0.983% and 18.7%, respectively.

On to `Cc1nc(C)n(CC2CN(CCOc3ccccc3F)CCO2)n1` (stereo not drawn), for which the Percent Effect in test [1] was -0.955%; in test [2], 9.47%.

Consider `Fc1ccc(OCc2noc(CN3CCc4cncnc4C3)n2)cc1`, for which the figures for the Percent Effect in test [1] and in test [2] were -0.7% and -1.88%, respectively.

`CN(CCN1CCOCC1)C(=O)CCCc1ccccc1`: the Percent Effect was -6.41% in test [1] and 0.944% in test [2].

With `c1cnc(-c2cnc(N3CCSCC3)nc2C2CC2)cn1`, the Percent Effect in test [1] is 1.07%; in test [2] it was 4.88%.

As to `Cc1n[nH]c(C2CN(C(=O)CCc3ccco3)CCO2)n1` (stereo not drawn), the figures for the Percent Effect in test [1] and in test [2] were 7.13% and -9.36%, respectively.

Take `CC(C)(C)N1CCCN(C(=O)c2csc(S(N)(=O)=O)c2)CC1`: the Percent Effect in test [1] was -2.95%; in test [2] it was -17.3%.

Take `COC(=O)CNC(=O)CSCc1nc(O)c2cc(C(C)C)sc2n1`: the Percent Effect in test [1] is -0.639%; in test [2], -7.38%.

As to `O=C(c1ccncc1)N1Cc2ccccc2OC2(CCOCC2)C1`, the Percent Effect was -4.33% in test [1] and -1.88% in test [2].

As for `Cc1cnn(CCCNC(=O)N2CCCCC(N3CCCC3)C2)c1` (stereo not drawn), the Percent Effect worked out at 1.48% in test [1] and 22.3% in test [2].

Take `COCCN1CC[C@@H]2OC[C@H](C(=O)NCc3cccs3)C[C@@H]2C1`: the Percent Effect in test [1] was 2.37%; in test [2], -14.7%.

Take `Cc1nn(C)c(C)c1CNCc1ccc(N2CCOCC2)nc1`: the Percent Effect is 2.11% in test [1] and -24.1% in test [2].

For the molecule `CN(C)CCN1C(=O)CCC12CCN(C(=O)c1cccnc1)CC2`, the Percent Effect in test [1] is -0.637%; in test [2] it was -8.32%.

`COc1cccc2ccn(CCC(=O)N3CCCC(C(=O)O)C3)c12` (stereo not drawn): the Percent Effect in test [1] was 9.22%; in test [2], -2.31%.

Take `COCCC(=O)N1CC[C@@H](N(C)C)[C@@H]1Cc1ccccc1`: the Percent Effect was -3.16% in test [1] and 2.6% in test [2].

In the case of `O=C(NCc1cc[nH]n1)NCC(c1ccc(F)cc1)N1CCOCC1` (stereo not drawn), the Percent Effect was -0.433% in test [1] and -14.2% in test [2].

For `CNC(=O)[C@H]1C[C@H]2OCC[C@H]2N(Cc2ccc(C)o2)C1`, the Percent Effect was -1.06% in test [1] and -4.41% in test [2].

With `Cc1nc(C)n(C2CCCN(C(=O)c3cc(C(N)=O)cs3)C2)n1` (stereo not drawn), the results for the Percent Effect in test [1] and in test [2] were -5.92% and -13.1%, respectively.

Regarding `COCCNC(=O)[C@H]1CN(Cc2nccs2)C[C@H]2OCC[C@@H]12`, the Percent Effect in test [1] is -4.08%; in test [2], 1.98%.
